Laboratory results published in PubChem BioAssay AID504467 (National Center for Advancing Translational Sciences (NCATS), 2011).
Among all 330,000 compounds or so, about 7,700 (2.3%) were called active. Not shown: some 26% with an inconclusive outcome. The list comes from a sample in which actives are over-represented; it also holds similar structures and randomly drawn compounds. Values without a mark were called inactive. Calls follow the shape of the dose curve; as a rule, active = well fitted inhibition curve with a large enough effect; inconclusive = small, poorly fitted or top-dose-only effect, or effect the other way; inactive = flat fitted curve, though single readings scatter.

assay: qHTS screen for small molecules that inhibit ELG1-dependent DNA repair in human embryonic kidney (HEK293T) cells expressing luciferase-tagged ELG1; conditions: HEK293T ELG1-luciferase reporter, luminescence, 16 h, DNA damage induced by 5-fluorouridine; series mostly up to 46.1 µM; activity change, negative = inhibition: at the top concentration; also: nearly all actives have a fitted effect of over 55% in size
Text: NIH Molecular Libraries Probe Production Network [MLPCN] NIH Chemical Genomics Center [NCGC] MLPCN Grant: 1 R03 MH092164-01 Assay Provider: Kyungjae Myung, NHGRI, NIH Keywords: MLPCN, qHTS, NCGC, genotoxicity, cancer Assay Overview: Cancer cells divide rapidly compared to normal cells in the body. During cell division, cancer cells need to duplicate their genome by DNA replication. The failure of genome duplication leads to cancer cells' death. Therefore, inhibitors of DNA replication could specifically kill cancer cells. Based on this concept, many chemotherapeutic agents were developed and have been used to treat cancer patients. However, there are a limited number of agents available in the clinical setting, and some of those that do exist have low efficacy and severe side effects. Therefore, if we can find the compounds that effectively block DNA replication either by directly damaging DNA or by inhibiting other cellular mechanisms, the options for cancer treatment will be broadened. With this in mind, we developed a quantitative high-throughput ELG1-luciferase reporter gene assay. Small molecules that specifically block ELG1 function in response to DNA damage can be identified by monitoring the suppression of luciferase activity. Since ELG1 defines a pathway for repairing DNA damage, agents blocking ELG1 function can be used to sensitize cancer cells to chemotherapeutic agents whose mechanism of action involves the induction of DNA damage.
Assay Protocol Summary: For genotoxicity screening, 2,000 cells in 4 uL/well were dispensed into white, solid-bottom 1536-well plates using a solenoid-based dispenser. Following transfer of 1 uL 5-Fluorouridine and 23 nL compound or DMSO vehicle by a pin tool, the plates were incubated 16 hr at 37 °C and 5% CO2. 5 ul ONE-Glo (Promega) was then added to each plate and following a 30 min incubation at room temperature, luciferase activity was quantified on a ViewLux CCD-based plate reader.
% is scaled to controls: 0 for no effect and ±100 for the full control effect; potency is read from the fitted curve at half-maximal effect.

SMILES | activity change, negative = inhibition [%] | Potency
COc1ccc(-c2nn(-c3ccccc3)cc2/C=N/Nc2ccccn2)cc1OC | – | 14.6 µM (active)
O=C(CN1C(=O)c2ccccc2S1(=O)=O)N1CCc2ccccc21 | – | 20.6 µM (active)
CC(/C=C/c1ccco1)=N/NC(=O)C1COc2ccccc2O1 (centres undefined) | -4.86 | –
CCOc1ccccc1-c1cc(C(=O)N/N=C(\C)c2cccnc2)c2ccccc2n1 | -12.8 | –
O=C(Nc1ccc2nc3n(c(=O)c2c1)CCCCC3)c1ccccc1Cl | -2.19 | –
Cc1ccn2cc(C(=O)NC3CCN(Cc4ccccc4)CC3)nc2c1 | – | 20.6 µM (active)
CN(CC(=O)NCC(c1ccccc1)N1CCCC1)S(=O)(=O)c1ccc(Cl)cc1 (centres undefined) | 8.82 | –
CC[C@]12c3[nH]c4ccc(Cl)cc4c3CCN1C(=O)[C@@H](CC(=O)NCCCOC)C[C@@H]2C(=O)N1CCN(C(=O)c2ccco2)CC1 | 0.426 | –
O=[N+]([O-])c1ccc(O)c(/C=N/Nc2ccccc2[N+](=O)[O-])c1 | – | 18.3 µM (active)
COc1ccc(C)cc1NC(=O)CSc1nnc2ccc(-c3ccccn3)nn12 | -10.6 | –
CC1CC(C)CN(C(=O)COC(=O)c2ccc3ncsc3c2)C1 (centres undefined) | 22.9 | –
CCCC(=O)Nc1nnc(-c2ccccc2)o1 | 16.7 | –
COc1ccc(NC(C)=O)cc1NC(=O)CN1CCN(C2c3ccccc3-c3ccccc32)CC1 | – | 0.92 µM (active)
Cc1ccc(-n2c(SCC(=O)NCCC3=CCCCC3)nc3n[nH]c(C)c3c2=N)cc1Cl | 3.77 | –
Cc1ccc(NC(=S)NCCN2CCOCC2)cc1 | 2.53 | –
COc1ccc(-n2c(C)cc(C(=O)CSc3nnc(-c4cccs4)o3)c2C)cc1 | – | 6.51 µM (active)
COc1ccccc1NC(=O)COC(=O)CNC(=O)C1CCCCC1 | 14.3 | –
Cc1ccc(S(=O)(=O)NCCC(=O)OCC(=O)N(C)c2ccccc2)cc1 | -14.6 | –
CN(C)S(=O)(=O)c1ccc(N2CCCC2)c(C(=O)Nc2ccc(Br)cc2F)c1 | -7.6 | –
C=CC[C@@H](CC(=O)N[C@H](CO)Cc1ccccc1)C(=O)N[C@@H](COC(=O)[C@@H](CC=C)Cc1ccc(F)cc1)Cc1c[nH]c2ccccc12 | -11.3 | –
N#Cc1cccc(NC(=O)C2CCCN(C(=O)c3ccc(Cl)cc3)C2)c1 (centres undefined) | -29.3 | –
O=[N+]([O-])c1cc(Cl)cc(/C=N/NC(=S)Nc2cc(S(=O)(=O)N3CCOCC3)ccc2Cl)c1O | – | 20.6 µM (active)

SMILES | activity change, negative = inhibition [%] | Potency
Cc1ccccc1Nc1nc(N)nc(COC(=O)CCC(=O)c2ccc(F)cc2)n1 | 16.3 | –
CCc1[nH]nc(C(=O)N2CCCC(CO)(Cc3ccc(F)cc3F)C2)c1C (centres undefined) | 2.52 | –
Cc1nnc(N/N=C/C2CC=CCC2)[nH]c1=O (centres undefined) | 8.5 | –
Cc1ccc(C(CC(=O)O)NC(=O)c2ccc(S(=O)(=O)N3CCCC3)cc2)cc1 (centres undefined) | 1.12 | –
Nc1ncnc2c1ncn2[C@@H]1O[C@H](CNS(=O)(=O)c2ccc(-c3ccno3)s2)[C@@H](O)[C@H]1O | 12.8 | –
COC(=O)c1cc(-c2cccs2)nc2ccccc12 | 2.19 | –
COc1ccc(COC(=O)NC(C(=O)O)c2ccccc2)cc1 (centres undefined) | 0.779 | –
Cc1cccc2cc(CN(Cc3cccs3)C(=S)NCc3ccco3)c(=O)[nH]c12 | – | 20.6 µM (active)
COC(=O)c1cc2nc(-c3ccccc3)cc(C(F)(F)F)n2n1 | 1.13 | –
O=C(NCCCN1CCOCC1)c1cn(-c2ccccc2)nc1-c1ccc(F)cc1 | -4.58 | –
CC(C)CCn1c(=O)c2c(nc3n2CCCN3Cc2ccccc2)n(C)c1=O | -15.5 | –
CCN(CC)S(=O)(=O)c1ccc(CNC(=O)CN2C(=O)NC3(CCc4ccccc43)C2=O)cc1 (centres undefined) | 3.44 | –
Cc1onc(-c2ccccc2)c1C(=O)N=C(N)c1ccc(Cl)cc1 | 10.9 | –
CCNC(=S)N(CCc1c(C)[nH]c2ccc(C)cc12)Cc1ccco1 | -19.7 | –
O=C(C(NS(=O)(=O)c1cccc2nsnc12)c1ccccc1)N1CCN(c2ccccc2)CC1 (centres undefined) | – | 16.4 µM (active)
CC(OC(=O)CNC(=O)c1ccco1)C(=O)Nc1ccc(Cl)cn1 (centres undefined) | 24.7 | –
COC(=O)C1=C(C)NC2=C(C(=O)c3ccccc32)C1c1ccc(-c2ccc(C(=O)O)cc2)o1 (centres undefined) | – | 20.6 µM (active)
Cc1ccccc1Cn1c(=O)[nH]c2ccccc21 | -14.6 | –
Cc1ccccc1SCC(=O)OCC(=O)N1CC(=O)Nc2ccccc21 | 0 | –
Cc1cc(Br)ccc1NC(=O)c1sc2ncn(CC(=O)N3CCN(c4ccccn4)CC3)c(=O)c2c1C | -19.8 | –
Cc1ccc2[nH]cc(CCNC(=O)C3CCCCC3)c2c1 | -2.4 | –
COc1ccc(CC(=O)Nc2nc(-c3ccc(F)c(F)c3)cs2)cc1OC | -17.4 | –

SMILES | activity change, negative = inhibition [%] | Potency
COc1cccc(C(=O)NCCS(=O)(=O)NCC2CCCO2)c1 (centres undefined) | 13.3 | –
CCOc1ccc(NC(=O)c2cccc3c2C(=O)N(CC2CCCO2)C3)cc1 (centres undefined) | 20.6 | –
COc1ccccc1C(=O)Nc1ccc(C)c(S(=O)(=O)N2CCCCC2)c1 | – | 4.11 µM (active)
COc1ccccc1N1CCN(C(=O)c2cc(-c3ccc(Cl)c(Cl)c3)on2)CC1 | 22.4 | –
COc1cccc(NC(=O)CN2CCN(CC(=O)Nc3ccccc3Cl)CC2)c1 | -15.9 | –
CCN(CC)c1ccc(NC(=O)C2CCC(CNc3c(N4CCCC4)c(=O)c3=O)CC2)c(C)c1 (centres undefined) | -13.2 | –
CCOc1ccc(C(C(=O)NC2CCCC2)N(C(=O)c2snc(C(N)=O)c2N)C2CCCC2)cc1 (centres undefined) | 0.122 | –
CC(C)CCn1cnc2c1c(=O)n(CC(=O)NC(N)=O)c(=O)n2Cc1ccccc1 | 0.175 | –
N#Cc1cc([N+](=O)[O-])ccc1NC(=O)COC(=O)c1cnccn1 | -9.45 | –
O=C(Cn1cnc2c(OCc3ccccc3)ncnc21)NCCCn1ccnc1 | 13.1 | –
COc1cc(NC(=O)C2=CC(c3ccco3)=NS(=O)(=O)N2C)cc(OC)c1OC | -1.38 | –
Cc1cc(C)n(-c2nc(C(F)(F)F)nc3ccccc23)n1 | -2.14 | –
CCc1ccc(OCC(=O)N(Cc2ccccc2)C2CCS(=O)(=O)C2)cc1 (centres undefined) | -4 | –
COc1ccccc1CNC(=O)C1CCN(c2nc3ccccc3o2)CC1 | -24.9 | –
C/C(N)=C(/C#N)C(=O)COC(=O)c1cc(-c2ccccc2)nc2ccc(Br)cc12 | 6.28 | –
Cc1ccc(-c2csc(N3CCN(c4cc5c(cc4Cl)nc(-c4ccncc4)n5CCOCCO)CC3)n2)cc1 | -27.4 | –
Cc1ccc(N2C(=O)N3[C@@H]4c5ccccc5OC[C@@H]4[C@@H](c4ccccc4)[C@@]3(C)C2=O)cc1 | -0.661 | –
Nc1nnnn1/N=C/c1cc([N+](=O)[O-])ccc1O | -2.35 | –
O=C(N[C@H]1C/C=C\C(c2ccc(F)cc2)N(Cc2ccccc2)C(=O)C1)OCC1c2ccccc2-c2ccccc21 (some centres undefined) | -10.5 | –
COc1ccc(CN(C(=O)CSc2nnc(-c3ccc(OC)c(OC)c3)o2)c2ccc(F)cc2)cc1 | – | 16.4 µM (active)
